In the supplement of paper PMC3334620:
Over roughly 33,000 sequences, “E-score (-0.5 to 0.5)” has its median near -0.016; the highest 2% begin near 0.3. The list comes from a sample in which the highest values are over-represented; it also holds similar and randomly drawn sequences.

target: T1, Yer184c (UniProt P39961); assay: PBM E-score (8-mer binding enrichment) (E-score (-0.5 to 0.5)); higher = stronger / more preferred TF binding; settings: protein concentration: 100 nM; construct: GST-full length
T1 sequence: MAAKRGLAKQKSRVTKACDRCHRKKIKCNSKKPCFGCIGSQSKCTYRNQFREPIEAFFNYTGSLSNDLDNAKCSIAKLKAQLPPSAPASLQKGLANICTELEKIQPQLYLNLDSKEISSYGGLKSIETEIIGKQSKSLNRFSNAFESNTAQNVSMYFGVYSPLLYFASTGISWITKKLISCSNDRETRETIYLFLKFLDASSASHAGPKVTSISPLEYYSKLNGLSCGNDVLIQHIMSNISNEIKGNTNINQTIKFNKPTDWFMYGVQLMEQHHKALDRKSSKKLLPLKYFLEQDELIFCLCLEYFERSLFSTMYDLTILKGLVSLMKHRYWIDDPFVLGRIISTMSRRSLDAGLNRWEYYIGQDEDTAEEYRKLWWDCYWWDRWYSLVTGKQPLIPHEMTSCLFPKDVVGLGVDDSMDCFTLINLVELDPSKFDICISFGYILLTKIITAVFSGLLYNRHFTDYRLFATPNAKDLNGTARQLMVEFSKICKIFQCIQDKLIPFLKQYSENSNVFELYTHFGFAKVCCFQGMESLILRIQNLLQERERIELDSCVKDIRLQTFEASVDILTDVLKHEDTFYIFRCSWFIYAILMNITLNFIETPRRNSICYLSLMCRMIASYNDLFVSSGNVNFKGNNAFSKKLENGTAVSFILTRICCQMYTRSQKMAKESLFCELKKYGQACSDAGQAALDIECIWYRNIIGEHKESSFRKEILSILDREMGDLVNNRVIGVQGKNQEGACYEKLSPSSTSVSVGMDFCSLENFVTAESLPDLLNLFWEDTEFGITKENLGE
Description: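 Universal 'all 10-mer' protein binding microarrays (Agilent AMADID 015681) probed with GST-tagged S. cerevisiae TFs (full-length or DBD) made by in vitro transcription/translation (PURExpress), about 100-200 nM. Bound TF was detected with fluorescent anti-GST. Each ungapped 8-mer (which stands for itself and its reverse complement) is scored by the PBM enrichment score (E-score), a modified Wilcoxon-Mann-Whitney statistic from -0.5 to +0.5, computed with the Universal PBM Analysis Suite. Scale: above 0.35 generally sequence-specific binding.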

Row | Sequence | PBM E-score
1 | CAGTGGAC | -0.0743
2 | ATCCGACA | 0.162
3 | AAACCTGG | -0.147
4 | CCCGGCCC | 0.161
5 | GAGCCGCC | 0.0613
6 | AAATCAAA | 0.13
7 | GGCCTGGA | -0.213
8 | CGGCCGAA | 0.415
9 | AAGGCTTC | -0.0592
10 | ATTCCGCC | 0.16
11 | GGCCGGAC | 0.294
12 | CCCCGAGC | -0.0347
13 | CACCATCC | -0.292
14 | TATTAAAA | 0.318
15 | ACAGTTAT | -0.0291
16 | GTCGCGAA | 0.00034
17 | AATCTCCG | 0.3
18 | CCGCGGCG | 0.326
19 | ACGAATCC | 0.115
20 | CGATACAC | -0.00964
21 | CCGCGCGA | 0.183
22 | ACCTCGGC | 0.238
23 | CCGGCGGC | 0.291
24 | CCTTCTTC | -0.19
25 | ACTCCGGG | 0.265

Row | Sequence | PBM E-score
26 | ACCCGGGA | 0.367
27 | ATACACGG | 0.047
28 | TCAACGGA | 0.315
29 | TGCGGAAA | 0.184
30 | ATGAAACA | 0.02
31 | ACTGTTGA | -0.0706
32 | ATTTGCCA | -0.0738
33 | AGCGGAAT | 0.0752
34 | GTACCGGA | 0.285
35 | AAACCCGC | 0.135
36 | GAGGCCCA | -0.319
37 | CCCACGAC | -0.199
38 | TATAATAA | 0.324
39 | CAATATAA | 0.243
40 | AGCCGCGG | 0.419
41 | ACTCGGCT | 0.209
42 | ACGGCCGC | 0.244
43 | GGACGCCC | -0.106
44 | CCGATGCA | 0.157
45 | ATGCGTGA | 0.0231
46 | ACGCGGTA | -0.105
47 | CCCGGCAA | 0.335
48 | GACTTTCA | -0.0149
49 | ACCCCGGA | 0.142
50 | ATCCGGCC | 0.358

Row | Sequence | PBM E-score
51 | GTCACTTA | 0.122
52 | GAAAGCTA | 0.00964
53 | AGTCCCAT | -0.173
54 | CAGTAAAG | -0.177
55 | ATCCGGAG | 0.398
56 | CAGGATAG | 0.0949
57 | AAGCGAGT | 0.225
58 | ATGAACAG | 0.17
59 | AATCGGAT | 0.327
60 | ACGAATAG | -0.0621
61 | AAGAGGCC | -0.172
62 | GCCAGATA | -0.0238
63 | ACAACGTC | -0.0597
64 | AGTTACCA | 0.0704
65 | CTCTTAGA | 0.0666
66 | CGGCGATC | 0.312
67 | AGGCCTAA | 0.0613
68 | CTACATAG | 0.0225
69 | CCAACGTA | -0.105
70 | AATTTCCC | 0.0065
71 | AGGCCTTC | -0.0978
72 | CCGGCAAC | 0.293
73 | AAACCCGG | 0.337
74 | ACCTCCGG | 0.357
75 | CTCCGAGC | 0.271

Row | Sequence | PBM E-score
76 | AGCTCCGA | 0.251
77 | ACCCGGTA | 0.183
78 | CACCGGAA | 0.368
79 | CAGGGAAA | 0.0066
80 | CTCGCTTC | -0.0232
81 | ATTAACCC | 0.0664
82 | AAGATCCG | 0.091
83 | CGCCCCTC | -0.199
84 | CACGGACC | 0.192
85 | AAGGTTGG | -0.24
86 | ACGCCGAT | 0.151
87 | GCCGCGCA | 0.0353
88 | ATGCGGCC | 0.109
89 | CATTCGGA | 0.338
90 | CGAAACCG | 0.253
91 | AAGCCGAA | 0.389
92 | GCGGCTTA | 0.025
93 | GTTCGGGA | 0.226
94 | CACCAAAG | 0.0906
95 | GTTCGCGA | 0.311
96 | GCGGGACC | -0.0189
97 | ATGTGAGG | 0.0347
98 | TCCCGGGA | 0.337
99 | ATATTGCG | -0.0525
100 | GTCCGGGA | 0.342

Row | Sequence | PBM E-score
101 | AGGCGAGG | -0.204
102 | ATCTTCAA | 0.187
103 | AAGCCGGG | 0.246
104 | CAGCGTTA | -0.141
105 | CGGGGATC | 0.0365
106 | GGGAAACA | 0.22
107 | CCGGAATA | 0.339
108 | ACCCAATC | -0.00791
109 | AGTTCCGC | 0.305
110 | ACCGAAGA | 0.344
111 | CTCCGGCC | 0.125
112 | GGCCATAA | -0.102
113 | TTTATAAA | 0.348
114 | ACTGGGCA | -0.199
115 | CGCTTATA | 0.0756
116 | GTTCCGTA | 0.276
117 | AATAACCA | 0.0129
118 | GCGGTTGA | 0.113
119 | CGACAGTC | -0.182
120 | ACGGATCC | 0.288
121 | ACGGAATG | 0.167
122 | CTTACTGC | -0.0955
123 | GACATTGC | -0.175
124 | AACAAACT | 0.277
125 | GCTCCGGA | 0.367

Row | Sequence | PBM E-score
126 | CGGCTTAA | 0.393
127 | GGCGGCAC | 0.0696
128 | TAGACCGA | 0.105
129 | CAATAGAG | -0.242
130 | CCGGGAAA | 0.35
131 | CCTAGTTA | 0.0429
132 | ATTCCGAG | 0.353
133 | GATTGGGA | -0.133
134 | AACGGACC | 0.185
135 | ACGGCTGA | 0.0623
136 | CGATCCGA | 0.305
137 | GCCGAGAC | 0.327
138 | AGGGAAGA | -0.12
139 | AGAAAGCG | -0.0479
140 | ATCGGAAC | 0.291
141 | AAACCCAC | 0.0014
142 | CAGTCCCA | -0.171
143 | AAACGGAA | 0.403
144 | AGTACTGC | -0.177
145 | AACACCGG | 0.37
146 | ATCAGCCC | -0.386
147 | ATGGTACG | 0.0122
148 | GTATCTTA | 0.197
149 | AGTATAAC | -0.0238
150 | CACCCCCA | -0.206

Row | Sequence | PBM E-score
151 | CTTCCGGA | 0.402
152 | GGGCCGAC | 0.132
153 | CTCCGGCA | 0.359
154 | AGTAGCAT | -0.0361
155 | TCCGGAAA | 0.449
156 | CGGGCCGA | 0.308
157 | ACTATCGA | -0.203
158 | AGTCCAGG | -0.206
159 | CAGGATCG | -0.0543
160 | AATGCCGC | 0.199
161 | AGAGGCGC | -0.119
162 | AGGCTTTA | -0.154
163 | AATTAATT | 0.0189
164 | GCGGGAAC | -0.00769
165 | GAGTGCAC | -0.0537
166 | CAATTCCA | -0.0791
167 | ATAAAACC | -0.0255
168 | AAGGAAAT | 0.107
169 | ACTTCATA | -0.0295
170 | GACGGCCC | -0.168
171 | ACCCGGGC | 0.233
172 | TCCGGGAA | 0.37
